From PubChem BioAssay (NCI)
Compounds without any hit were thinned out: in the full panel of roughly 83,000, 20% have a hit.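 Testing used 96-well plates and a 48-hour single-concentration exposure. Example: -40 means 40% of the starting cells died.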 Activity calls are given as the source filed them.

Each molecule was assayed on OVCAR-3 ovarian (assay: NCI-60 one-dose screen, 48 h (100 = growth as untreated, 0 = no growth, -100 = all killed)). Conditions: 10 µM unless noted.
Experimental: Growth inhibition of the OVCAR-3 human tumor cell line is measured as a screen for anti-cancer activity. Cells are grown in 96 well plates and exposed to the test compound for 48 hours. Compounds are tested at a single concentration, which is 10^-5 M for most compounds. The reported endpoint is percent growth (GI% or GIPRCNT), where numbers from 0 - 100% represent growth inhibition, and numbers from -100% - 0 represent cell death. For example, a value of 40 represents 60% growth inhibition. A value of 0 means no net growth occurred over the course of the experiment. A value of -40 indicates 40% of cells at the beginning of the experiment died by the end of the experiment. A value of -100 means all cells are dead at the end of the experiment.
NCI-60 Human Tumor Cell Lines Screen was performed using the standard one-dose NCI protocol, which is described in more detail at https://dtp.cancer.gov/discovery_development/nci-60/default.htm.
Compounds with GIPRCNT values below 10 were considered active. Activity score was based on GIPRCNT using the following formula: […]
Score is 0 for GIPRCNT values of 100 or above, 50 for GIPRCNT values of 0, and 100 for GIPRCNT values of -100.
For `CCOc1ccc(/C=N\N=C\c2ccc(OCC)cc2)cc1`, the growth was 114% (inactive).
`Cn1cc(-c2nonc2-c2c[nH]c3ccccc23)c2ccccc21` was tested, and the growth was -17.7% (active).
For `CCOC(=O)c1c(C)nc2c(c1N)CC(=O)N2Cc1cc(OC)c(OC)c(OC)c1`, the growth was 23.5% (inactive).
With `O=C1NC(=O)c2c1c1c3ccccc3[nH]c1c1oc3ccc(F)cc3c21` the growth was 83.1% (inactive).
In the case of `COc1ccc2cc(-c3ccc(-c4ccc(C(=N)N)s4)s3)ccc2c1`, the growth is reported as -61.1% (active).
In the case of `CCOC(=O)c1c2c(n3c1NCC3)-c1ccccc1C2=O`, the growth is reported as 92.1% (inactive).
`COC(=O)c1nc(-c2ccccc2)oc1S(=O)(=O)N1CCC(C(N)=O)CC1` was tested, and the growth was 16.2% (inactive).
In the case of `C#Cc1cccc(Oc2ccc(NC(=O)CCl)cc2)c1`, the growth is reported as -76.8% [8.25 µM] (active).
In the case of `COc1cc2oc(-c3cccc(NC(=O)c4ccc5c(c4)OCO5)c3)cc(=O)c2c(OC)c1OC`, the growth is reported as 53% (inactive).
In the case of `CCCCn1sc(=O)n(Cc2ccc(CNC(=O)OCc3ccc4c(Cl)cc(Cl)c(O)c4n3)cc2)c1=O`, the growth is reported as 66.3% (inactive).
`Cc1c2ccccc2nc2c1ccc1cccnc12` was tested, and the growth was -1.84% (active).
In the case of `O=C(CCCCNC(=O)c1cc(=O)c(O)co1)Nc1ccccc1`, the growth is reported as 47.4% (inactive).
With `COc1cc2c(c(OC)c1OC)C(=O)N[C@@H]1[C@@H](O)[C@@H](O)[C@H](O)C[C@@H]21` the growth was 112% (inactive).
`CCOC(=O)C(=Cc1cccc(C#N)c1)C(=O)OCC` was tested, and the growth was 61.2% (inactive).
`COc1cc(-c2nc3ccc(C)cc3[nH]2)ccc1OCC(=O)N=Nc1c(O)[nH]c2ccc(Cl)cc12` was tested, and the growth was -70.2% (active).
In the case of `COc1ccc(/C(C)=C(\c2ccc(Cl)cc2)c2ccc(OCCN3CCCC3)cc2)cc1`, the growth is reported as 63.7% (inactive).
For `CCCCN1C(=O)/C(=c2\sc3n(c2=O)NC2C(N=3)N(CC)C(=O)N2CC)c2ccccc21` (stereo not given), the growth was 0.018% (active).
For `Cn1cc(-c2nonc2-c2c[nH]c3ccc(F)cc23)c2cc(Br)ccc21`, the growth was 60.3% (inactive).
In the case of `COc1cc2nc(Nc3cccc(F)c3)nc(Nc3cc(C)[nH]n3)c2cc1OC`, the growth is reported as -80.2% [20 µM] (active).
`CCCCCn1sc(=O)n(Cc2ccc(CNC(=O)OCc3ccc4c(Cl)cc(Cl)c(O)c4n3)cc2)c1=O` was tested, and the growth was 69.8% (inactive).
`CN(C)c1ccc(C(=NO)c2ccc(N(C)C)cc2)cc1` was tested, and the growth was -15.1% (active).
With `CC(C(=O)O)n1c(O)c(C=Nc2cccnc2)sc1=S` (stereo not given) the growth was 105% (inactive).
For `CCOC(=O)c1c(NC(=O)c2ccc(C(C)(C)C)cc2)sc2cc(O)ccc12`, the growth was 110% (inactive).
In the case of `N#Cc1c(-c2cccc([N+](=O)[O-])c2)cc(-c2ccc(Nc3nc(Nc4ccc(F)cc4)nc(Nc4ccc(F)cc4)n3)cc2)nc1N`, the growth is reported as 100% (inactive).
In the case of `O=C(/C=C/C12c3ccccc3C(c3ccccc31)C1C(=O)NC(=O)C12)c1ccc(F)cc1` (stereo not given), the growth is reported as -10.1% (active).
In the case of `CN1CCN(Cc2ccc(NC(=O)c3cncc(C#Cc4cnn5ccccc45)c3)cc2C(F)(F)F)CC1`, the growth is reported as 0.315% (active).
`Cc1cc2nc(-c3c(-c4ccc(F)cc4)nc4sccn34)[nH]c2cc1C` was tested, and the growth was 102% (inactive).
For `CC/C=C1/C(=O)C=C[C@@H]1C/C=C\CCCC(=O)OC`, the growth was 51.4% (inactive).
For `Cc1cccc(NC(=O)CSc2nc3ccc([N+](=O)[O-])cc3[nH]2)c1`, the growth was 72.7% (inactive).
With `O=C(Nc1ncc(Cc2ccccc2Cl)s1)c1cccs1` the growth was 79.2% (inactive).
`COc1ccc(C2=NN(C(=O)c3cc(OC)c(OC)c(OC)c3)C(c3ccc(N(C)C)cc3)C2)cc1` (stereo not given) was tested, and the growth was 5.03% (active).
For `CCOC(=O)c1c(C)nn(CC(O)c2ccccc2)c1NC(=O)Nc1cccc(F)c1` (stereo not given), the growth was 95.6% (inactive).
With `COC(=O)C1=Nc2ccc(F)cc2/C1=C\c1sc(Nc2ccc(O)cc2)nc1O` the growth was 19.8% (inactive).
For `C/C(C=O)=C\c1ccc2c(c1)OCO2`, the growth was 132% (inactive).
`COc1ccc(C2CC(c3ccc4c(c3)OCO4)=Nc3c(N)ncnc3N2)cc1` (stereo not given) was tested, and the growth was 151% (inactive).
For `CCN1C(=O)N(CC)C2C1NN=c1s/c(=C\c3cc4ccccc4[nH]3)c(=O)n12` (stereo not given), the growth was 11.7% (inactive).
In the case of `CC(=O)N(Cc1ccccc1)c1nc2ccc(O)c(CN(C)C)c2s1`, the growth is reported as 105% (inactive).
`COc1ccc2c(c1)c(-c1nonc1-c1cn(C)c3ccc(OC)cc13)cn2C` was tested, and the growth was 11.4% (inactive).
`C=C1C(=O)O[C@H]2[C@H]1CC/C(CNC(=O)c1cc3ccccc3[nH]1)=C\CC[C@@]1(C)O[C@@H]21` was tested, and the growth was -93.8% (active).
In the case of `c1ccc(CNc2ccc3nc(CCC4CCCCC4)[nH]c3c2)cc1`, the growth is reported as 63.9% (inactive).
